Screens (PubChem BioAssay)
LEDGF integ inh = blockers of LEDGF/p75-dependent integrase strand transfer – biochemical, TR-FRET, high throughput, primary screen | HIV-1 integrase (with human LEDGF/p75) | inhibition, % at 3.7 µM | TR-FRET IN-LEDGF/p75 DNA integration, Eu/Cy5 | actives 0.64% (n = 370,000);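 active = inhibition above the screen-wide mean plus 3 SD, cut at about 13% in these data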;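 also: signal is the Cy5 over europium emission ratio at 671 and 618 nm; 0% = plate median of compound wells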
PLCb3 inh = human PLC-beta3 inhibitors, primary screen, biochemical, fluorescence | 1-phosphatidylinositol 4,5-bisphosphate phosphodiesterase beta-3 (Homo sapiens), Q01970 | Purified PLC-beta3, fluorogenic substrate | inhibition, % at 12.2 µM | actives 0.18% (n = 370,000);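 also: 0% = median of compound wells on plate and 100% = full blocker control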
PLC-gamma1 inh = PLC-gamma1 enzyme inhibitors, primary screen, biochemical, fluorescence, purified enzyme; 1-phosphatidylinositol 4,5-bisphosphate phosphodiesterase gamma-1 (Homo sapiens), P19174; fluorogenic substrate; inhibition, % at 12.2 µM; actives 0.84% (n = 370,000); in the data active = inhibition above about 9.5%
UHRF1 MBD2 ctr = UHRF1 methylated DNA binding inhibitors, primary screen, counter-screen for MBD2 inhibitor project, biochemical, TR-FRET, human UHRF1, single concentration; E3 ubiquitin-protein ligase UHRF1 (Homo sapiens), Q96T88; UHRF1 binding to methylated oligo; inhibition, % at 4.4 µM; actives 0.75% (n = 370,000); in the data active = inhibition above about 21%;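 also: UHRF1 SRA domain binding a hemimethylated CpG hairpin DNA probe; 0% = median of test compound wells and 100% = reference inhibitor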
Target sequence (Q96T88 whole entry, looked up, the tested form may be a part): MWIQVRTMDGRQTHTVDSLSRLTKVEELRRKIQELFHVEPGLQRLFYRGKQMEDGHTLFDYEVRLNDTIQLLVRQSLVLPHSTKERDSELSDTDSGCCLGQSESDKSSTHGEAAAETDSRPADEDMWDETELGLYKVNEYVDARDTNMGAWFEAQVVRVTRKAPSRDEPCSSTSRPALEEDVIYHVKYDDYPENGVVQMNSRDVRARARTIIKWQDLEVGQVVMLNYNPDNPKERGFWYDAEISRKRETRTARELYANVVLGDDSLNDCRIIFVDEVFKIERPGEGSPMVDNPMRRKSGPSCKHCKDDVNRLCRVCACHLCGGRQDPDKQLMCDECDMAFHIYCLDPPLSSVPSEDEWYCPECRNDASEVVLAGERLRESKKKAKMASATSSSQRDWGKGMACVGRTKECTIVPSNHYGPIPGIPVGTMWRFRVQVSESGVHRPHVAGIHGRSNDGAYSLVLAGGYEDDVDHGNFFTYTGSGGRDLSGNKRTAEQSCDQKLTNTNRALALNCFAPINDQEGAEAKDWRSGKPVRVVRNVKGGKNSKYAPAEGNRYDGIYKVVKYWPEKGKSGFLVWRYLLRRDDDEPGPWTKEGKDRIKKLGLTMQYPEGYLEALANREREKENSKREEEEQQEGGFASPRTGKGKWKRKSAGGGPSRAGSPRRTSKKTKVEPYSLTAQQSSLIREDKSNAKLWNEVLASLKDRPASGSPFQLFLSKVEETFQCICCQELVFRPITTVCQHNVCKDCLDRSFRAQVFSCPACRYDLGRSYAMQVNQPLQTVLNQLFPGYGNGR
MBD2 inh = inhibitors of MBD2 binding to methylated DNA, primary screen, biochemical, TR-FRET, DNA-binding domain, human | Methyl-CpG-binding domain protein 2 (Homo sapiens), Q9UBB5 | MBD2 binding to methylated oligonucleotide | actives 0.31% (n = 370,000) | inhibition, % at 4.4 µM; in the data active = inhibition above about 13%
PLCgamma1 ctr = PLC-gamma1 enzyme inhibitors, counter-screen for PLC-beta3 inhibitor project, biochemical, fluorescence | actives 3.1% (n = 3,300) | shares compounds with PLC-gamma1 inh | purified PLC-gamma1, fluorogenic substrate | inhibition, % at 12.3 µM | AID 743258, 2014; in the data active = inhibition above about 9.5%
PLCbeta3 conf = PLC-beta3 inhibitor confirmation, biochemical, fluorescence, purified enzyme | inhibition, % at 12.3 µM | fluorogenic substrate fluorescence | shares compounds with PLC-gamma1 inh | actives 1% (n = 3,300)
The depositor's hits bear a star; i = inactive; x = not tested or not shown. Shown are actives, neighbours in structure and some others; about 2.4% of the full set was active somewhere. Rule as the data show it, unless noted: active = inhibition above about 11%; inactive = the rest.

SMILES | LEDGF integ inh | PLCb3 inh | PLC-gamma1 inh | UHRF1 MBD2 ctr | MBD2 inh | PLCgamma1 ctr | PLCbeta3 conf
N#CCCSCc1ccc(OCC(=O)O)cc1 | 1.8 | 10.0 | 9.9* | 4.2 | -5.2 | -3.3 | 0.3
CC(C)NC(=O)c1cc2cc([N+](=O)[O-])ccc2s1 | 0.5 | 11.9* | 13.9* | 4.9 | -4.6 | -3.1 | 3.8
COc1ccc(-c2cccc3[nH]c4c(c23)CCN2C(=O)[C@H]3[C@H](C)ON(C)[C@H]3C[C@@H]42)cc1 | 0.4 | i | i | -0.6 | -5.7 | x | x
COc1cccc(CNC(=O)Cn2c(-c3ccccc3)cc(C(C)=O)c2C)c1OC | 4.6 | -1.1 | -2.7 | 0.8 | -0.4 | x | x
COc1cc(/C=N/NC(=O)Cn2nnc3ccccc32)ccc1O | -1.3 | 1.6 | -0.8 | 0.0 | 1.6 | x | x
Cc1ccc(NC(=O)OCCCN2C(=O)CCC23CCC(C)CC3)cc1 (stereo not drawn) | 4.8 | 2.2 | 3.3 | 0.2 | -5.5 | x | x
Cc1csc(NC(=O)CSc2nnc(-c3ccc(Cl)cc3)n2N)n1 | -5.0 | -5.7 | 10.3* | 2.8 | 11.0 | -2.9 | 0.6
COC(=O)[C@]12C[C@H](CC(=O)N3CCC(c4ccccc4)CC3)C(=O)N(Cc3cccc4ccccc34)C1=C[C@H](COCc1ccccc1)O[C@@H]2C | -5.2 | -2.2 | 1.2 | 1.1 | -1.1 | x | x
O=[N+]([O-])c1ccc(-c2c(O)c3ccccc3c3nc4ccccc4nc23)cc1 | 2.9 | 10.6* | 8.5 | 3.1 | 4.1 | -2.3 | -3.3
CCC(C)[C@H](NC(=O)OC(C)(C)C)C(=O)N[C@@H](Cc1ccccc1)C(=O)OC (stereo partly drawn) | 1.1 | 2.4 | 1.5 | -1.0 | 7.8 | x | x
O=C(O)c1ccc([N+](=O)[O-])cc1 | 6.7 | -2.8 | 13.1* | 16.1 | 12.7 | -1.2 | 3.4
COc1ccc(S(=O)(=O)Nc2ccc(Cc3ccncc3)cc2)cc1OC | -3.5 | -5.4 | 1.6 | -1.6 | -2.2 | x | x
CC(OP(=O)(O)C(NC(=O)[C@H](Cc1ccc(O)cc1)NC(=O)OC(C)(C)C)C(C)C)C(=O)O (stereo partly drawn) | 1.5 | 0.3 | 0.6 | -0.6 | 4.5 | x | x
COc1ccc(N2CCN(C(=O)CCc3ccc(S(=O)(=O)NCC(C)C)cc3)CC2)cc1 | -0.1 | 1.6 | 9.6* | 4.1 | -2.1 | -0.4 | 0.3
COCC(C)n1c(SCC(=O)NC(=O)NCc2ccccc2)nc2ccccc2c1=O (stereo not drawn) | -1.4 | 8.0 | 10.2* | 2.0 | -3.0 | -0.6 | -1.7
CC(=O)Nc1ccc(OCC(C)CN2CCC(C(O)(c3ccccc3)c3ccccc3)CC2)cc1 (stereo not drawn) | -0.8 | 1.5 | 1.8 | -0.3 | 1.6 | x | x
Oc1ccc(C=Nc2cccc3ccccc23)c(O)c1 | 12.2 | -92.3 | -71.7 | -12.0 | -6.6 | x | x
COc1ccc(C(=S)N2CCN(c3ccccc3C)CC2)cc1 | 7.2 | 4.1 | 13.3* | 1.0 | -2.3 | -1.3 | -1.3
CCCS(=O)(=O)NC(=O)C1(C)CCN(C(=O)c2cc(C)nn2C(C)(C)C)C1 (stereo not drawn) | 9.1 | -0.1 | 9.8* | -0.3 | -3.8 | -1.8 | 0.3
CCN1C(=O)c2ccccc2S(=O)c2ccc(C(=O)N3CCCCCC3)cc21 (stereo not drawn) | 6.4 | 11.1* | 5.6 | 3.2 | 3.2 | -6.5 | -4.2
COc1cc(OC)cc(-c2nnc(NC(=O)CCS(=O)(=O)c3ccc(C)cc3)o2)c1 | 1.0 | -2.1 | 0.9 | -1.6 | -3.0 | x | x
Cc1cc(Br)cc2c(C(=O)NCC3CCCO3)cc(-c3cccs3)nc12 (stereo not drawn) | 2.2 | 1.9 | 12.1* | 0.7 | 0.5 | -22.7 | -31.4
O=C(NCc1ccc2c(c1)OCO2)Nc1ccc([N+](=O)[O-])cc1 | -0.1 | -0.4 | 10.8* | 3.4 | 6.0 | 3.5 | 4.6
COc1ccc(C(=O)NC(C(=O)NCC2CCCO2)C(C)C)cc1 (stereo not drawn) | 4.1 | 5.3 | 10.2* | 1.4 | -0.5 | -3.5 | -2.8
CC1CCN(C(=O)CN2C(=O)NC(c3ccccc3)(c3ccccc3)C2=O)CC1 | 0.8 | 2.1 | 12.9* | 5.5 | 3.0 | -6.3 | -1.1
SMILES | LEDGF integ inh | PLCb3 inh | PLC-gamma1 inh | UHRF1 MBD2 ctr | MBD2 inh | PLCgamma1 ctr | PLCbeta3 conf
COCCCN1C(=O)[C@H](CC(=O)NCc2cccc3ccccc23)[C@]2(C(=O)OC)CCCCC=C12 | -2.4 | 2.4 | 1.0 | -1.5 | 6.6 | x | x
CC(C)c1ccc(S(=O)(=O)N2CCN(C(=O)CCNS(=O)(=O)c3ccccc3F)CC2)cc1 | 5.4 | -0.3 | 17.7* | -1.7 | -3.6 | -6.5 | -1.1
CS(=O)(=O)N1CCN(c2ccccc2NC(=S)NC(=O)c2ccccc2[N+](=O)[O-])CC1 | -9.0 | 7.6 | 9.9* | 6.0 | 6.3 | -1.5 | -1.3
COC(=O)CSc1nc2ccccc2n1CC(=O)N(C(C)C)C(C)C | 1.9 | 13.3* | 9.0 | 3.2 | -7.0 | -6.4 | -0.5
CN1C=CC(=C[N+](=O)[O-])N(C)C1=O | 5.6 | 6.3 | 11.5* | -2.7 | -10.9 | -3.2 | -3.0
Nc1[nH]c(C(=O)c2ccccc2)c(-c2ccc(Cl)cc2Cl)c1C(=O)NCCC1=CCCCC1 | -3.0 | -2.2 | 8.3 | 0.7 | 9.4 | x | x
CCN(CC(=O)Nc1cccc(F)c1)CC(=O)Nc1ccccc1OC | 0.2 | -0.1 | 9.8* | 5.5 | -2.5 | -3.8 | -0.7
CC(=O)N1c2ccccc2C(C)=NCC1C(=O)NC1CCCCC1 (stereo not drawn) | 4.5 | -2.1 | -5.6 | -0.7 | -4.8 | x | x
CC(=O)N1CCC(N(C(=O)Nc2ccc(C)c(C)c2)C2CCCC2)CC1 | 0.3 | 11.7* | 3.6 | 2.5 | -1.1 | -7.7 | -12.7
O=C(C1CCC(CNS(=O)(=O)c2cccs2)CC1)N1CCCCC1 (stereo not drawn) | 5.7 | 15.7* | 5.8 | 1.9 | -2.7 | -4.4 | -1.9
CC1(NC(=O)Cc2c(F)cccc2Cl)CCS(=O)(=O)C1 (stereo not drawn) | 6.0 | -2.1 | 13.0* | 2.8 | 0.3 | -1.8 | -7.3
Cc1cc(Nc2ccc(Cl)cc2)n(-c2cccc(Cl)c2)n1 | -0.5 | 1.8 | 12.2* | -2.5 | 1.2 | -6.8 | -6.0
COC(=O)CCCC1=CC2=CC(=O)C(C)(OC(=O)c3cccs3)C(=O)C2=CN1Cc1ccccc1 (stereo not drawn) | 0.7 | -20.2 | -18.8 | -3.4 | -7.0 | x | x
CCOC(=O)[C@]12CCCC=C1N(Cc1ccc(OC)cc1)C(=O)[C@@H]2CC(=O)NCc1ccc(C)o1 | 1.5 | 1.2 | 1.2 | -1.0 | 2.4 | x | x
CCOC(=O)c1c(S(=O)(=O)N(C)C2CCCCC2)c(C)n(C)c1C | -0.3 | 0.6 | 9.9* | -1.8 | -6.7 | -3.6 | -0.3
